Inhibition data for two compounds are collected here from ChEMBL document CHEMBL1961873, “Compounds: GSK PKIS; Assays: Nanosyn kinase panel” (2012).

Assay [1] deals with Protein kinase C gamma type (Homo sapiens) (UniProt P05129). To be noted: at 1 µM.
Assay [2] has as its target T1, Protein kinase C iota type (Homo sapiens) (UniProt P41743).
T1 sequence (whole entry): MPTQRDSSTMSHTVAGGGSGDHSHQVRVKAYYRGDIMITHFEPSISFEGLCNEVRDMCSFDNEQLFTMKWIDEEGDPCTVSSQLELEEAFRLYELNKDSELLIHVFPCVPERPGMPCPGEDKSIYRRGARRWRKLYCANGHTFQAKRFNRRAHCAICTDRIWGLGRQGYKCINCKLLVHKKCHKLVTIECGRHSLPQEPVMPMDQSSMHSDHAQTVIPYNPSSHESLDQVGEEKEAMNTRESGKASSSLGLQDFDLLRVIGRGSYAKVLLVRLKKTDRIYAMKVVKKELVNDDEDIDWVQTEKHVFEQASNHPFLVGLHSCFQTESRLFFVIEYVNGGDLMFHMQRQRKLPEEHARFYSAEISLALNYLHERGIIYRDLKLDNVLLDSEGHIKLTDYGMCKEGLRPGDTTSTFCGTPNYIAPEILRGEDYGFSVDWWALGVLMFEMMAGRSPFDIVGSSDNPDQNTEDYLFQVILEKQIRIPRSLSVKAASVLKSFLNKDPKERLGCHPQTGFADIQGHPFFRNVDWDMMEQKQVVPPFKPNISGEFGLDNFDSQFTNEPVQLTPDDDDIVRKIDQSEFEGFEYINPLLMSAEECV
Particulars: at 0.1 µM.

Assay [3] has as its target T1, Protein kinase C iota type (Homo sapiens). To be noted: at 1 µM.
Assay [4] has as its target Protein kinase C theta type (Homo sapiens) (UniProt Q04759). Particulars: at 0.1 µM.
Assay [5] shares this target. Particulars: at 1 µM.
Assay [6] has as its target Protein kinase C beta type (Homo sapiens) (UniProt P05771). To be noted: at 0.1 µM.
The target is the same in assay [7]. To be noted: at 1 µM.
Assay [8] addresses T2, Serine/threonine-protein kinase D1 (Homo sapiens) (UniProt Q15139).
T2 sequence (whole entry): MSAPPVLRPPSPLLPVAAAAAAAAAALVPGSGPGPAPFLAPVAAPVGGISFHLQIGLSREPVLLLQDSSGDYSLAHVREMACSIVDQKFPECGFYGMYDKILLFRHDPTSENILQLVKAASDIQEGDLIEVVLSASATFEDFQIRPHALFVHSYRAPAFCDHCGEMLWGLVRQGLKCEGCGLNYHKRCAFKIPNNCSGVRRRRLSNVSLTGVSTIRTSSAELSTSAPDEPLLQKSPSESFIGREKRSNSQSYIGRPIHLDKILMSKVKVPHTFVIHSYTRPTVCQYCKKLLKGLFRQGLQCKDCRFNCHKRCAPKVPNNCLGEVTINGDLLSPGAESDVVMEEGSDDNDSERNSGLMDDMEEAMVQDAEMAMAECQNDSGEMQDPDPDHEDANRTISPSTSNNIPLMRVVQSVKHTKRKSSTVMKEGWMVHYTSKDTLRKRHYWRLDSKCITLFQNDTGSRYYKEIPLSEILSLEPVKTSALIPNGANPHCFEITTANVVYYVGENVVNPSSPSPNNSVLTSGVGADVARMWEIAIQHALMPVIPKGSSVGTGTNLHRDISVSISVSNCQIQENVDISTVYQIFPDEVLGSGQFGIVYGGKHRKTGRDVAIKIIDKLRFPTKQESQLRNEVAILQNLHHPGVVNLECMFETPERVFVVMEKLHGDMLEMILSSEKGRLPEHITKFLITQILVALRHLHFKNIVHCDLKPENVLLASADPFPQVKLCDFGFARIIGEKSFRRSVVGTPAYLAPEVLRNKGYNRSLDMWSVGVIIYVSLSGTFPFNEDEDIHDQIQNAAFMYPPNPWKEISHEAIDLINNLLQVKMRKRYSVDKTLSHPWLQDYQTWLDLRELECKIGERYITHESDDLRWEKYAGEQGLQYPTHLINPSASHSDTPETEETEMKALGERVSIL
To be noted: at 0.1 µM.

Assay [9] has as its target T2, Serine/threonine-protein kinase D1 (Homo sapiens). Particulars: at 1 µM.
Assay [10] deals with T3, Serine/threonine-protein kinase D2 (Homo sapiens) (UniProt Q9BZL6).
T3 sequence (whole entry): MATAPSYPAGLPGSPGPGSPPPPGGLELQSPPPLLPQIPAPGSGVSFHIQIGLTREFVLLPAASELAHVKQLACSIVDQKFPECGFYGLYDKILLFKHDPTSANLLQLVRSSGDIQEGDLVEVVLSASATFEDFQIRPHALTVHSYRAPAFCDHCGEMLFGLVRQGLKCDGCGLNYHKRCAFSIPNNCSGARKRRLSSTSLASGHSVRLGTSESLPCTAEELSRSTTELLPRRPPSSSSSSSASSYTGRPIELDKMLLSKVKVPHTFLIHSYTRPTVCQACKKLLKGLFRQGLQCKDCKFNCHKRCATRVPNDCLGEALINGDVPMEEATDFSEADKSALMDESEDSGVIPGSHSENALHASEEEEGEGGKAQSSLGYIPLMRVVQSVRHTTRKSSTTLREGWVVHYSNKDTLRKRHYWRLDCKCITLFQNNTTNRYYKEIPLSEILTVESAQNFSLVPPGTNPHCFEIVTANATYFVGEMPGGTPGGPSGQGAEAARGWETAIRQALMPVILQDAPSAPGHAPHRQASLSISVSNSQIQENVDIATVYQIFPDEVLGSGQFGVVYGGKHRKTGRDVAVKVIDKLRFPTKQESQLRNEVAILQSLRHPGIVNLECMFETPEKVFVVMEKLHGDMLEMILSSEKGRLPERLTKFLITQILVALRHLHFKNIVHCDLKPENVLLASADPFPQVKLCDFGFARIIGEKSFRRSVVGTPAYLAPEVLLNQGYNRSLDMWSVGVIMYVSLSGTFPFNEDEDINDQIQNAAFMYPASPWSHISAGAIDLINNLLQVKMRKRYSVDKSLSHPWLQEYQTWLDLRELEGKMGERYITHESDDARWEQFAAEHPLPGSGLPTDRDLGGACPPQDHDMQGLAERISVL
To be noted: at 0.1 µM.

Assay [11] concerns the target T3, Serine/threonine-protein kinase D2 (Homo sapiens). To be noted: at 1 µM.
Assay [12] has as its target T4, Serine/threonine-protein kinase D3 (Homo sapiens) (UniProt O94806).
T4 sequence (whole entry): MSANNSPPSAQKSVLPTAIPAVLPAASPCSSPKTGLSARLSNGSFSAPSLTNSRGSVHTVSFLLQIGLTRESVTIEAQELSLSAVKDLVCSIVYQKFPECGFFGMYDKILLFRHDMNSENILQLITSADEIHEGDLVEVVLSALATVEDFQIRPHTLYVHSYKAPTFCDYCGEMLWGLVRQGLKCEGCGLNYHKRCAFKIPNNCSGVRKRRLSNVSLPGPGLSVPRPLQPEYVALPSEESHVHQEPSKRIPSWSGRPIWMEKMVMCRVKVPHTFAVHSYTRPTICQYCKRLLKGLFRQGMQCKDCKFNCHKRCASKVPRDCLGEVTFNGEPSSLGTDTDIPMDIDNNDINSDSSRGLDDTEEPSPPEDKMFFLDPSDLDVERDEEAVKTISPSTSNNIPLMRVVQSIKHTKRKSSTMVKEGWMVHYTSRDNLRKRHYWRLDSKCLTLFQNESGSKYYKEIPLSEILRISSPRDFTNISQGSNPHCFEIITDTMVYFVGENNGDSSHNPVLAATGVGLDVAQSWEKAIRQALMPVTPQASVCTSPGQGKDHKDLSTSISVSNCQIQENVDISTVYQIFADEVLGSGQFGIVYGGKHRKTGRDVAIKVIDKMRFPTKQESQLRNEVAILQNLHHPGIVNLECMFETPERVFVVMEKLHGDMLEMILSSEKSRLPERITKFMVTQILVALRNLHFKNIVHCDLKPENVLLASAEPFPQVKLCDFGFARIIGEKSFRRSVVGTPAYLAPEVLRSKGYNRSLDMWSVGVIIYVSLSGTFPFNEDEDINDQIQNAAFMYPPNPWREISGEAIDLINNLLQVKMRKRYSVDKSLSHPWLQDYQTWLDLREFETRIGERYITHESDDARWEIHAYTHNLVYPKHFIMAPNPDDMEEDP
Particulars: at 0.1 µM.

The target of assay [13] is T4, Serine/threonine-protein kinase D3 (Homo sapiens). To be noted: at 1 µM.
For assay [14], the target named is T5, cGMP-dependent protein kinase 1 (Homo sapiens) (UniProt Q13976).
T5 sequence (whole entry): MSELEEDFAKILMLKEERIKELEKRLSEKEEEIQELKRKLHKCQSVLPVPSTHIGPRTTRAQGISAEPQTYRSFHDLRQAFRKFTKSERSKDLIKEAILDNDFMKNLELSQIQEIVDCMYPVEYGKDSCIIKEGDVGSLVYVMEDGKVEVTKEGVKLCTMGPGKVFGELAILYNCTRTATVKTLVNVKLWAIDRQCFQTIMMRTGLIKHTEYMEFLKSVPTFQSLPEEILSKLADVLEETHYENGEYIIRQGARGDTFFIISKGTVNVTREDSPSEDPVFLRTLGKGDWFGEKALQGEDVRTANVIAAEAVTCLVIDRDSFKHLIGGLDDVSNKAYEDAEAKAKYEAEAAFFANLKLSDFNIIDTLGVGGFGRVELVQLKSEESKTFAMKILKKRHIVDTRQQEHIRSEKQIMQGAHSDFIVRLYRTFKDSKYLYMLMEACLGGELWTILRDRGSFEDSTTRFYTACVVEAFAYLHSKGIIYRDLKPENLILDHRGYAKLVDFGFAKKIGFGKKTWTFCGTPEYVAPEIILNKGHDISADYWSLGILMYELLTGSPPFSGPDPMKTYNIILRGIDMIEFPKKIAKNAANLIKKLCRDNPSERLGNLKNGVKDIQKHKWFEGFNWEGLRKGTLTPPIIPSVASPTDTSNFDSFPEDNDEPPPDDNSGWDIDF
Particulars: at 0.1 µM.

Assay [15] addresses T5, cGMP-dependent protein kinase 1 (Homo sapiens). Particulars: at 1 µM.
Assay [16] deals with T6, cGMP-dependent protein kinase 2 (Homo sapiens) (UniProt Q13237).
T6 sequence (whole entry): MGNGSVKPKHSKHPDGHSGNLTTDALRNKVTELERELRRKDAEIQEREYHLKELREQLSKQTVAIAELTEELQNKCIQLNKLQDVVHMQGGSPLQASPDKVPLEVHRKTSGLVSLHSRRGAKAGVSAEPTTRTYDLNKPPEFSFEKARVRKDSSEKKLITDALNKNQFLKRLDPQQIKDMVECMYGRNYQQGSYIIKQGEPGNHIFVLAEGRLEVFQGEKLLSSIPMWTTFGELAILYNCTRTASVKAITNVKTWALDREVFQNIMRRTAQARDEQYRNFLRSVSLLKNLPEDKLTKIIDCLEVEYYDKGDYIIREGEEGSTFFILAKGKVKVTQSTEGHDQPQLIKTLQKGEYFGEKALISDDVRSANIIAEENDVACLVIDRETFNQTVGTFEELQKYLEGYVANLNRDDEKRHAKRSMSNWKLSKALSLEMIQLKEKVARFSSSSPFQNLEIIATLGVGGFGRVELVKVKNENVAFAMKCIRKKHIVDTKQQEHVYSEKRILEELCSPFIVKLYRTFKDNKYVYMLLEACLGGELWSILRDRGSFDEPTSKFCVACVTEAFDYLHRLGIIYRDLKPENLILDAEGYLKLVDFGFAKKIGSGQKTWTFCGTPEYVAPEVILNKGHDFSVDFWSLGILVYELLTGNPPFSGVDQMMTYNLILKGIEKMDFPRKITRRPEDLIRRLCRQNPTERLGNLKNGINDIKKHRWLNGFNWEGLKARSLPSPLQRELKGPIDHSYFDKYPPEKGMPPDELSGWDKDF
Particulars: at 0.1 µM.

In assay [17] the target is T6, cGMP-dependent protein kinase 2 (Homo sapiens). To be noted: at 1 µM.
Assay [18] addresses T7, cAMP-dependent protein kinase catalytic subunit PRKX (Homo sapiens) (UniProt P51817).
T7 sequence (whole entry): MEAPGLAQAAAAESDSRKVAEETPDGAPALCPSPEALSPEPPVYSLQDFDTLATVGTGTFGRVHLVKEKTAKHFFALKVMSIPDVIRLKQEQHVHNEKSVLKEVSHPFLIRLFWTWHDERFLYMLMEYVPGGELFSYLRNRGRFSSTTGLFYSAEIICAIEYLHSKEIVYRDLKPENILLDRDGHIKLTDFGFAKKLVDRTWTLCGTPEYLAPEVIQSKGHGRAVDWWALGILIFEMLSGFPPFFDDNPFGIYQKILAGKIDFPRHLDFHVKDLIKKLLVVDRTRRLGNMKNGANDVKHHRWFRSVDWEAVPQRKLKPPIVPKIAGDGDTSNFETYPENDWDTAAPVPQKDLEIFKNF
To be noted: at 0.1 µM.

The target in assay [19] is T7, cAMP-dependent protein kinase catalytic subunit PRKX (Homo sapiens). To be noted: at 1 µM.
Assay [20] concerns the target Rho-associated protein kinase 1 (Homo sapiens) (UniProt Q13464). To be noted: at 0.1 µM.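 Further: values are mean percent inhibition of ROCK1.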

The inhibition is the relative decrease from the control value, in per cent.

Sequence of Protein kinase C theta type (Homo sapiens) (Q04759 whole entry, looked up): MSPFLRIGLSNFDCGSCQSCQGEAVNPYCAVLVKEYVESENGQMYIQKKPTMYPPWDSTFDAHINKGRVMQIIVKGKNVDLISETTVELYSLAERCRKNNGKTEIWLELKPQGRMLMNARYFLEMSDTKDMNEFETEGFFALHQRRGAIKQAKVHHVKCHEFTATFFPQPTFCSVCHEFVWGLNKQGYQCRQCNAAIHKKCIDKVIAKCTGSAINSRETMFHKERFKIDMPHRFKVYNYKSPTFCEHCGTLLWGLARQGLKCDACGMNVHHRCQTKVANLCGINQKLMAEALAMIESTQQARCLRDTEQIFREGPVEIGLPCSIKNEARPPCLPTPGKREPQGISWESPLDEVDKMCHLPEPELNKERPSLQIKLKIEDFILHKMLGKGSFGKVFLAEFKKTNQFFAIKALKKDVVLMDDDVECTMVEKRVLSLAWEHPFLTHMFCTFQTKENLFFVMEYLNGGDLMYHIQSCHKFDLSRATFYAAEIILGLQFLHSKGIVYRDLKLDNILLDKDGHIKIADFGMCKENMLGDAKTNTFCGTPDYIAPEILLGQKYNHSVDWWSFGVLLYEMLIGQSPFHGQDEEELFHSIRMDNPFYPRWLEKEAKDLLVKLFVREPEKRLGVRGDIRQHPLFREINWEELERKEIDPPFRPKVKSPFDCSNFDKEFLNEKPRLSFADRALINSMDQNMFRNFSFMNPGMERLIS
Sequence of Protein kinase C beta type (Homo sapiens) (P05771 2-671 limits assumed): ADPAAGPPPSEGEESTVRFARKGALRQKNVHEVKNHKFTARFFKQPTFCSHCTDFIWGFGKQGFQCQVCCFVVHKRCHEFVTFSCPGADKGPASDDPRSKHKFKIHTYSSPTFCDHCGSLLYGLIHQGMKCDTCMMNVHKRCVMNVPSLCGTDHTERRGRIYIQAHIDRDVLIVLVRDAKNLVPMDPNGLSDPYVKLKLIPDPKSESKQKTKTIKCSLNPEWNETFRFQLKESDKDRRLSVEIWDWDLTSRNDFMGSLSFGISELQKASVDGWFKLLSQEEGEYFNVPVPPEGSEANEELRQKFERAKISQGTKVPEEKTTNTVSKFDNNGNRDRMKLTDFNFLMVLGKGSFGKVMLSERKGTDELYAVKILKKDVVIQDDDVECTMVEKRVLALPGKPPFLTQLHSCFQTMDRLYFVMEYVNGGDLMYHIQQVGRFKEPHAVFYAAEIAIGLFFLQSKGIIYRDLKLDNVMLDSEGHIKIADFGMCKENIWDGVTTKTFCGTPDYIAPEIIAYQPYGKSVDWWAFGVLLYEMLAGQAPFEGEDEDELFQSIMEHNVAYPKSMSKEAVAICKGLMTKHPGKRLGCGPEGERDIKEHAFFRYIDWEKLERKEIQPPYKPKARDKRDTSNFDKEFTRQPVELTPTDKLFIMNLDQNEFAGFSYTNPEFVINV
Sequence of Rho-associated protein kinase 1 (Homo sapiens) (Q13464 2-1354 limits assumed): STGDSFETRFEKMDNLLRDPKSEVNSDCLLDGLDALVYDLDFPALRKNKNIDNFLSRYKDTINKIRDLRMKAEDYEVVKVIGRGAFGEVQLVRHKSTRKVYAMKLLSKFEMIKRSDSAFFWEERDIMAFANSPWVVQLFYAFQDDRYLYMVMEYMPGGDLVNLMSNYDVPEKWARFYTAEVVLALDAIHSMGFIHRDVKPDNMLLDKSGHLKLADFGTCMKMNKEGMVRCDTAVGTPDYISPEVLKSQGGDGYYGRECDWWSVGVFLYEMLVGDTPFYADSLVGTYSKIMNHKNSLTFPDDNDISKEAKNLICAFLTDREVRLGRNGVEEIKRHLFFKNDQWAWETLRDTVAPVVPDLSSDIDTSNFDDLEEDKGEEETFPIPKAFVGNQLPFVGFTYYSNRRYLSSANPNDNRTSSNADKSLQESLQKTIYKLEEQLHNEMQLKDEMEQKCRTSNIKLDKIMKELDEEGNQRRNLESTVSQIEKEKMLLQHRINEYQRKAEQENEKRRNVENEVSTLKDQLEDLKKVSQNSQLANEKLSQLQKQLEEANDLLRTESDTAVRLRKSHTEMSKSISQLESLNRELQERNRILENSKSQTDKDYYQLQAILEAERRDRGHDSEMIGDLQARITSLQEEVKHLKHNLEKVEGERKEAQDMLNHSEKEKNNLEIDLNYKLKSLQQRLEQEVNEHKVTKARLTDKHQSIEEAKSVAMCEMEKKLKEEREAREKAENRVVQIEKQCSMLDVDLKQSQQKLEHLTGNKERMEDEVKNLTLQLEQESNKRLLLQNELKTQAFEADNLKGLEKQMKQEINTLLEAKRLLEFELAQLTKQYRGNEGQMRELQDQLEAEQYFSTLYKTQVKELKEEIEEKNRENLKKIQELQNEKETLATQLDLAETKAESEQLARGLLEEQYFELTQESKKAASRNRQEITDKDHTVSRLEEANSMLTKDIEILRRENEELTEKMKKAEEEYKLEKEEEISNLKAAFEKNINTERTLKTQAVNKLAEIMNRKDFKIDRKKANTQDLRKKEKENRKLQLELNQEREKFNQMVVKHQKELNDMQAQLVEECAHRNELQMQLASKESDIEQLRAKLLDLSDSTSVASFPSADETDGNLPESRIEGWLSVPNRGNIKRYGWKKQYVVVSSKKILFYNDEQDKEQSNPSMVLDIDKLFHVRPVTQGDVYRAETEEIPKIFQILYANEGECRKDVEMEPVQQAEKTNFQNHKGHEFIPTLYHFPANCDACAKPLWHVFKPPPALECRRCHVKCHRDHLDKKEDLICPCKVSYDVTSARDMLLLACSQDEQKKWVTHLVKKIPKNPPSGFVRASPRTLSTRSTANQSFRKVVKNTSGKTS

For the compound `CCc1ccc(Oc2nccc(-c3c(-c4ccc(F)cc4)ncn3C3CCNCC3)n2)cc1`, the inhibition in [1] was determined as 10.9%; in [2], 0.16%; in assay [3] it was 1.79%; in [4], 4%; in [5], 8.13%; in assay [6], 2.37%. For the same compound, the inhibition in assay [7] was 9.56%; in assay [8], 3.88%; in assay [9], 13%; in assay [10], 4.63%; in assay [11] it was 13.7%; in [12] it was 4.01%. Further, the inhibition in assay [13] came to 9.71%; in assay [14], 4.32%; in assay [15] it was 10.4%; in assay [16] it was 5.03%; in [17] it was 8.46%; in assay [18], 3.21%. The inhibition in [19] came out at 3.97%; in [20] it was 1.24%.

`COc1cc2ncn(-c3cc(OCc4ccccc4C(F)(F)F)c(C(C)=O)s3)c2cc1OC`: the inhibition in assay [1] was 0.33%; in [2] it was 0.95%; in assay [3] it was 1.41%; in assay [4], 1.39%; in assay [5] it was 0.74%; in assay [6], 0.72%. For the same compound, the inhibition was found to be 0.23% in assay [7]; 3.39% in [8]; 5.09% in [9]; 2.5% in assay [10]; 2.55% in assay [11]; 2.93% in assay [12]. Also, the inhibition was determined as 3.23% in assay [13]; 1.35% in [14]; 0.72% in assay [15]; 0.9% in assay [16]; 0% in assay [17]; 0.6% in assay [18]. The inhibition was found to be 0.44% in assay [19] and 0.94% in assay [20].
